# The list is not random: actives were taken first. Their share in the collection is about 21%.
# TDP1 cell CPT = growth inhibition of DT40 Tdp1-/-;hTDP1 cells with camptothecin (screen for TDP1 inhibitors). chicken DT40 Tdp1-/-;hTDP1 cells + 20 nM CPT, ATP luminescence, 48 h. Potency, µM (doses to about 46.2 µM), for inactives: top-dose activity change, negative = growth inhibition, hits mostly inhibitors. actives 12% (n = 420,000); note: potency is the fitted concentration of half-maximal effect; % is set by controls: 0 for no effect and ±100 for the full control effect; nearly all actives have a fitted effect of over 55% in size
#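 Cell growth measured by CellTiter-Glo luminescence after a minimum 48 h, 37 C compound exposure with 20 nM CPT in Tdp1-knockout DT40 cells stably expressing hTDP1, seeded 400/well; qHTS titration format.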
# DRD3 agonist = activates the human D3 dopamine receptor | P35462 | max activation, % | actives 0.58% (n = 410,000) | D3R DiscoveRx beta-arrestin cells, luminescence, 90 min; in the data active = max activation above about 30%; note: 0% is about no effect
# Target sequence (P35462 whole entry, looked up): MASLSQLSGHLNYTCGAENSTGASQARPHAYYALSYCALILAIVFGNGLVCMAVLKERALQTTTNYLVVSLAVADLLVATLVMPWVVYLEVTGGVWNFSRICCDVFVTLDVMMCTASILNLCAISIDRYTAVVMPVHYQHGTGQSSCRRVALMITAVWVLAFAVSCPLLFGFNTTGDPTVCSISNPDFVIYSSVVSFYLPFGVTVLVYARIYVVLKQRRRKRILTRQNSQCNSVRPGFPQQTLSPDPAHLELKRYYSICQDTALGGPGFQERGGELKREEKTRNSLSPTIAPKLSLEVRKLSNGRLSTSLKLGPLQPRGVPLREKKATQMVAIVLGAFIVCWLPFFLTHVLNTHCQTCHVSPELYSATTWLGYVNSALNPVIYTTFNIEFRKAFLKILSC
#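 Agonist mode: compounds and dopamine controls were applied to plated cells for 90 min at 37 degrees C after an overnight attachment at 1500 cells/well. Luminescent read-out followed 30 - 60 minutes at room temperature with DiscoveRx detection reagent.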
# TDP1 cell noCPT = qHTS for Inhibitors of human tyrosyl-DNA phosphodiesterase 1 (TDP1): qHTS in cells in absence of CPT; DT40 Tdp1-/- hTDP1 cells, no CPT, ATP luminescence, 48 h; actives 15% (n = 420,000); Potency, µM (top dose mostly 46.2 µM), without a hit: at the top dose activity change, negative = growth inhibition, hits mostly inhibitors; note: potency is the fitted concentration of half-maximal effect; % is set by controls: 0 for no effect and ±100 for the full control effect; nearly all actives have a fitted effect of over 55% in size
#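 Growth of hTDP1-complemented DT40 Tdp1-knockout cells is measured by ATP luminescence after at least 48 hr compound exposure at 37 °C, with DMSO substituting for the 20 nM CPT used in the parallel screen.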
# D3 antag = D3 dopamine receptor (human) antagonism; P35462; D3R cells, DiscoveRx beta-arrestin luminescence, antagonist mode; stronger effect = lower value; max response, negative = inhibition, %; actives 2.5% (n = 360,000); in the data active = max response below about -50%; inconclusive = no clear call, values can overlap the other calls; note: % is set by controls: 0 for no effect and ±100 for the full control effect
#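 Cells plated overnight at 1500 cells/well, then exposed to library compounds with dopamine controls for 90 minutes at 37 degrees C. DiscoveRx reagent added for 30–60 minutes at room temperature; luminescence read, quantitative HTS format.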
# IL-1B inflam inh = inhibitors of inflammasome signaling (IL-1 beta secretion); THP-1 LPS/ATP IL-1B secretion, AlphaLISA, 16 h; stronger effect = lower value; AID 743279; actives 4.7% (n = 360,000); activity change, % at 57.5 µM; in the data active = activity change below about -50%; inconclusive = mostly about -30% to -49%; note: % is set by controls: 0 for no effect and ±100 for the full control effect
#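 Secreted IL-1B measured by AlphaLISA bead assay after 16 h compound exposure of THP-1 cells; compounds (final up to 57.5 uM) added 1 h before LPS (250 ng/mL) and ATP (1.25 mM) stimulation; lower signal means less secretion.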
# ClpP mod = qHTS Assay for Activators of ClpP; purified B. subtilis ClpP, FRET peptide cleavage, 20 min; actives 1.9% (n = 340,000); AID 651965, 2013; ATP-dependent Clp protease proteolytic subunit (Bacillus subtilis (strain 168)), P80244; Potency, µM (top dose mostly 57.5 µM), inactives show at the highest dose activity change, negative = active; active = well fitted falling curve with a large enough effect; inconclusive = small, poorly fitted or top-dose-only effect; inactive = no such curve, though single readings can be large or run the other way; note: potency is the fitted concentration of half-maximal effect; the source files actives as falling curves though it sought activators and does not explain the sign; nearly all actives have a fitted effect of over 65% in size
# Target sequence (P80244 whole entry, looked up): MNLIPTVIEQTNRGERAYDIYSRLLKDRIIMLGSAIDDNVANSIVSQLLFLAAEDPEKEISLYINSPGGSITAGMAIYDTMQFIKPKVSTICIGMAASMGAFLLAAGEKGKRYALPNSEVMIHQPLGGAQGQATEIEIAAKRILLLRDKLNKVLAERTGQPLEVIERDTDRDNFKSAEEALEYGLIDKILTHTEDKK
#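 Purified B. subtilis ClpP, 10 microg/mL final in Tris/HCl pH8 with KCl, BSA, glycerol and Tween-20, cleaved an Abz/nitrotyrosine-quenched decapeptide. Fluorescence (ex 320, em 430) was read at 0 and 20 min at room temperature. Delta was normalized to 5.8 microM ADEP and DMSO/no-enzyme controls.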
# Numbers without * were called inactive; i = inactive; ? = inconclusive; nt = no result shown; [ ] = remark or other dose. Unless noted, calls come from the whole dose curve; as a rule, active = well fitted inhibition curve with a large enough effect; inconclusive = small, poorly fitted or top-dose-only effect; inactive = flat fitted curve, though single readings scatter.
SMILES,TDP1 cell CPT,DRD3 agonist,TDP1 cell noCPT,D3 antag,IL-1B inflam inh,ClpP mod
Cc1ccc(-c2noc(CCC(=O)NCCN3CCN(Cc4ccccc4)CC3)n2)cc1,?,-8,18µM*,-26,-30,28µM*
COc1ccccc1C(=O)NCC(=O)N1CCN(C/C=C/c2ccccc2)CC1,?,-9,?,2,-7,-3%
CCN(c1ccc(OC)cc1)S(=O)(=O)c1nnc(NC(=O)c2ccccc2C)s1,?,-8,-28%,nt,nt,-4%
Cc1ccc2cc(CN(Cc3ccco3)C(=S)NCC3CCCO3)c(=O)[nH]c2c1C (centres undefined),18µM*,0,26µM*,10,-26,-7%
Cc1oc2ncn(C)c(=O)c2c1C(=O)N1CCN(c2ccccc2F)CC1,28%,3,-4%,nt,nt,-2%
O=C(Nc1ccc2c(c1)CCC2)c1ccc(F)c(S(=O)(=O)N2CCOCC2)c1,?,-10,23µM*,-4,3,-10%
CCCn1c(=O)c(C)cn2nc(N)nc12,6%,nt,-1%,nt,nt,nt
COc1cc(C)ccc1OCCSc1nc2ccc(NC(=O)c3ccc4c(c3)OCO4)cc2s1,-27%,2,?,nt,nt,22µM*
Cc1noc(C)c1C(=O)OCC(=O)C12CC3CC(CC(C3)C1)C2,-3%,-4,-1%,17,41,1%
COc1ccc(C(C)=O)cc1CSc1nc2cc(C(=O)O)ccc2c(=O)n1Cc1ccccc1,-29%,3,?,-13,0,-13%
COc1ccc(OC)c(Nc2cc3ccccc3c(=O)[nH]2)c1,1.3µM*,14,1.8µM*,-3,63,-13%
N#CCSc1n[nH]c2nc3c(c(=O)n12)C1(CCCC1)Cc1ccccc1-3,-7%,2,0%,-21,42,16µM*
O=C(CSc1nnc(-c2ccco2)n1CC1CCCO1)c1ccc(F)cc1 (centres undefined),18µM*,6,21µM*,-67*,-18,-2%
CCCCn1c(=O)[nH]c(=O)c2c1nc(-c1ccc(C)c([N+](=O)[O-])c1)n2CC,?,27,21µM*,24,-18,nt
COc1ccccc1Oc1nc([N+](=O)[O-])nn1CC(N)=O,-25%,5,?,7,20,nt
CCc1ccccc1NC(=O)c1ccc2c(c1)N(Cc1cccc(Cl)c1)C(=O)c1ccccc1S2(=O)=O,nt,-1,nt,nt,nt,0%
COc1ccc(CC(=O)N2CCc3cc(OC)c(OC)cc3C2COc2ccc(OC)cc2)cc1 (centres undefined),?,0,16µM*,nt,nt,-1%
O=C(NCCN1C(=O)S/C(=C\c2ccccc2F)C1=O)C1=COCCO1,?,3,2.9µM*,29,2,4%
COC(=O)c1ccc(Cn2nc(-c3ccccc3)ccc2=O)cc1,-4%,3,2%,8,18,-15%
CCSc1nnc(NC(=O)[C@@H](NC(=O)c2ccc(C(C)(C)C)cc2)C(C)C)s1,26µM*,-5,21µM*,?,27,-1%
CC1CCN(Cc2cc(=O)oc3cc4c(cc23)CCCC4)CC1,?,-18,?,-98*,14,0%
CCCCn1c(N)c(N(CCOC)C(=O)c2cccc(S(=O)(=O)N(CC)c3ccccc3)c2)c(=O)[nH]c1=O,-2%,1,?,16,14,-14%
COCCNC(=O)c1ccc2c(c1)ncn2-c1cccc(C)c1,16µM*,-6,?,-3,-11,-10%
NS(=O)(=O)c1ccc(NC(=O)CSc2nc3ccccc3[nH]2)cc1,-5%,2,-12%,10,-10,nt
CCc1ccc2c(c1)-c1ccccc1S(=O)(=O)N2CC(=O)N1CCC(C)CC1,16µM*,-10,18µM*,nt,nt,1%
SMILES,TDP1 cell CPT,DRD3 agonist,TDP1 cell noCPT,D3 antag,IL-1B inflam inh,ClpP mod
CCNS(=O)(=O)c1ccc2c3c(cccc13)C(=O)N2,-15%,1,-23%,1,0,32µM*
Cc1cc(C)c(NC(=O)Nc2ccccc2)c(Cl)c1,16µM*,5,?,10,14,0%
O=C1c2cccc3cccc(c23)C(c2nc3ccccc3[nH]2)N1C1CC1 (centres undefined),-12%,1,-27%,0,-15,-18%
CC(NC(=O)c1ccco1)c1nnc2n1CCN(Cc1ccc(Cl)cc1)CC2 (centres undefined),13%[9.04 µM],nt,2%,nt,nt,nt
Cc1cc(C(=O)CSc2nnnn2-c2ccccc2)c(C)n1-c1ccc2c(c1)OCO2,23µM*,2,13µM*,-17,9,1%
N#CCCn1c(=O)c(-c2ccc(F)cc2)nc2cnc(Oc3cccc(Cl)c3)nc21,6%,nt,0%,nt,nt,nt
CCCc1nc2c3ccccc3ccn2c1Cc1ccc(C)cc1,21µM*,7,?,?,58,?
COc1ccc(CNCC(O)(c2ccc(Cl)cc2)c2ccc(Cl)cc2)cc1OC,15µM*,-7,6.5µM*,?,?,5%
Cc1nnc(N2CCCC(C(=O)Nc3cc(F)ccc3F)C2)c2nn(-c3ccccc3)c(C)c12 (centres undefined),13µM*,16,23µM*,133,-17,-25%
COc1ccc(OC)c(-c2cc(C(=O)NCc3cccs3)no2)c1,21µM*,-27,?,-96*,-14,?
Clc1ccc(-c2nnc(-c3ccccc3)c(N3CCSCC3)n2)cc1,21µM*,-3,?,6,-30,2%
O=[N+]([O-])c1ccc(S(=O)(=O)N2CCN(c3ccccn3)CC2)cc1,5%,3,-10%,7,-25,-1%
CCOC(=O)c1cc(-c2ccc(N)cc2)sc1N,18µM*,-14,21µM*,-7,?,1%
